The values below come from PubChem BioAssay AID602474 (National Center for Advancing Translational Sciences (NCATS), 2012).

The structures appear in SMILES notation. Records with an inconclusive call do not appear. Entries that show only a call come without a potency. Active and inactive are the calls of the source. The call rests on the fitted dose curve; in most records, active means well fitted inhibition curve with a large enough effect; inconclusive means small, poorly fitted or top-dose-only effect; inactive means no such curve, though single readings can be large or run the other way.

Luciferin 4-monooxygenase (Photinus pyralis), sequence (P08659 whole entry, looked up): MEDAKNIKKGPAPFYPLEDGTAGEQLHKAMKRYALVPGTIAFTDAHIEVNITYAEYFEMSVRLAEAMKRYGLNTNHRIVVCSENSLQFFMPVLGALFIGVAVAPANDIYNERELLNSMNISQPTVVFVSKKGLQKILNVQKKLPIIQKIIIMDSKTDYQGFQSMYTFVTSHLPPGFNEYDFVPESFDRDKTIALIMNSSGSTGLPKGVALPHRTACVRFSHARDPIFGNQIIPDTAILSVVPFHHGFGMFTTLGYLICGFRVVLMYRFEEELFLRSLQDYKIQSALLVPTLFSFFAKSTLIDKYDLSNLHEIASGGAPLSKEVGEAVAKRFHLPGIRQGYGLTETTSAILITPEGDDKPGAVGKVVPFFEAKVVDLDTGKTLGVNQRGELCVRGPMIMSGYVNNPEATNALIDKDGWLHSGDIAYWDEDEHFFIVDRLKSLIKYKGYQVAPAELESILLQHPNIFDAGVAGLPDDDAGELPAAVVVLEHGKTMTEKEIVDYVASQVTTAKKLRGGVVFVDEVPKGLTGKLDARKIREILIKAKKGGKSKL

The target in the experiment is Luciferin 4-monooxygenase (Photinus pyralis) (UniProt P08659). In words: FLuc inhibitory activity for the follow-up compounds in a biochemical assay with a commercial detection reagent - BriteliteTM Plus (PerkinElmer). The conditions noted are these: purified FLuc, Britelite Plus luminescence; series mostly up to 38.3 µM. The text has this:
NCGC Assay Overview: Firefly (Photinus pyralis) luciferase is one of the most commonly used transcriptional reporters. It is considered one of the more dynamically responsive reporters - that is, responsive to changes in reporter transcription - as it requires no post-translational modifications and is enzymatically active directly after protein synthesis (Wood, 1998). With no endogenous expression in mammalian cells and without the requirement of external excitation, it offers very little background signal, thus generally providing excellent signal to background for most assays. Previous profiling work to determine the prevalence of compounds that affect FLuc enzymatic activity (PubChem AID 411) identified that ~3% of the MLSMR library (then at ~72K) inhibited FLuc (Auld et al., 2008). […] Of the compounds identified in this profile that inhibited FLuc, 151 compounds were selected for further analysis, in an effort to better understand their mode of inhibiting FLuc. The assay described here was to determine the activity of the compounds in a FLuc assay that used a commercial formulation of detection reagent (BriteliteTM Plus; PerkinElmer).
NCGC Assay Protocol Summary: Reagents: Britelite Plus detection reagent; 50mM Tris acetate, pH 7.5; 10nM P. pyralis luciferase (Sigma #L9506) Control compounds used were two known firefly luciferase inhibitors (3-(5-(3-chlorophenyl)-1,2,4-oxadiazol-3-yl)benzoic acid and 5-(2-fluorophenyl)-3-phenyl-1,2,4-oxadiazole), and DMSO. Assay Summary: Three microliters of buffer containing firefly luciferase (final concentrations: 50mM Tris acetate, 10nM P. pyralis luciferase) are dispensed into each well of a Greiner white, solid-bottom 1536-well format plate using a flying reagent dispenser (FRD). These assay plates were then treated with 23nL of compound or DMSO using a Kalypsys pin tool, which allows for delivery of a 12-point intraplate titration of each compound to the assay plate (quantitative HTS), with final compound concentrations ranging from approximately ~38uM to 0.2nM. Three microliters of 2X Britelite Plus detection reagent was then delivered by FRD to each well. Luciferase activity was then measured using a ViewLux CCD imager (PerkinElmer), with an average exposure time of 2-30 seconds (2X binning, medium/high gain).
With `CCOc1ccc2nc(NC(=O)c3ccccn3)sc2c1`, the Potency is 0.895 µM (active). On to `COc1ccc(C(=O)Nc2ccccc2C(=O)Nc2ccc(C(=O)O)cc2)cc1`, for which the Potency was 14.2 µM (active). Turning to `Cc1c(C)c2ccc(OCC(=O)Nc3ccccn3)c(C)c2oc1=O`, the Potency is 0.04 µM (active). In the case of `Nc1ccc2nc(-c3ccccc3)sc2c1`, the Potency was 0.634 µM (active). For `Cn1c(N/N=C/c2cc3ccccc3nc2Cl)nc2ccccc21` the value was 12.6 µM (active); for `COc1ccc(-c2nc3ccccc3s2)cc1O`, 0.711 µM (active); for `COc1cccc(-c2nc3ccccc3s2)c1`, 5.65 µM (active). Take `O=C(Nc1ccccc1C(=O)O)c1ccccc1`: the Potency entry is “inactive”.

Regarding `CN(C)S(=O)(=O)c1ccc(C(=O)Nc2ccccc2C(=O)O)cc1`, the Potency entry was “inactive”.

With `O=C(Nc1ccccc1C(=O)Nc1ccccc1C(=O)O)c1ccccc1`, the Potency entry is “inactive”. Regarding `O=C(Nc1ccccc1C(=O)O)c1cccc(NC(=O)c2ccccc2Cl)c1`, the Potency result was “inactive”. For `Cc1ccc(S(=O)(=O)N2CCOCC2)cc1C(=O)Nc1ccccc1C(=O)O` the value was “inactive”.

In the case of `Cc1ccc(NS(=O)(=O)c2ccc(Cl)c(C(=O)Nc3cccc(C(=O)O)c3)c2)cc1`, the Potency result is “inactive”. For `CCc1noc(C)c1C(=O)Nc1nc2ccc(OC)cc2s1` the value was 0.0504 µM (active); for `COc1ccc2nc(NC(=O)c3nc(S(=O)(=O)Cc4ccc(C)cc4)ncc3Cl)sc2c1`, “inactive”; for `Nc1ccc(-c2nc3cc(N)ccc3s2)cc1`, 4 µM (active). The same measure for `O=C(Nc1ccccc1-c1nc2ccccc2s1)c1cccnc1`: “inactive”; for `O=C(Nc1c(Cl)cc(Cl)cc1-c1nc2ccccc2s1)c1ccc(Br)o1`: 17.9 µM (active); for `O=C(Nc1ccc(Cl)cc1-c1nc2ccccc2s1)c1ccco1`: “inactive”. For `Cc1ccc(C(=O)Nc2cccc(C(=O)O)c2)cc1` the value was 2 µM (active); for `COc1ccc(C(=O)Nc2cccc(C(=O)O)c2)cc1S(=O)(=O)N1CCCC1`, “inactive”; for `O=C(O)c1ccccc1NC(=O)c1ccccc1Nc1ccccc1`, “inactive”. Regarding `CCOC(=O)N1CCN(CC(=O)Nc2nc3ccc(OC)cc3s2)CC1`, the Potency entry is “inactive”. With `Nc1ccc2nc(-c3ccc(O)cc3)sc2c1`, the Potency was 1.13 µM (active). Take `O=C(O)c1cccc(NC(=O)c2ccc(COc3ccc(Cl)cc3)cc2)c1`: the Potency result was “inactive”. For `O=C(O)c1cccc(NC(=O)c2cccc(NC(=O)C3CCCO3)c2)c1` (stereo not given) the value was 11.3 µM (active). Consider `O=C(O)c1cccc(NC(=O)c2ccccc2NC(=O)c2ccco2)c1`, for which the Potency entry was “inactive”.

With `COc1c(C)cccc1C(=O)Nc1ccc(-c2nc3ccccc3s2)c(Cl)c1`, the Potency is 7.11 µM (active). On to `Cc1ccc2sc(-c3ccc(NC(=O)c4cc(-n5cnnc5)ccc4Cl)cc3)nc2c1`, for which the Potency entry is “inactive”. As for `O=C(Nc1ccccc1C(=O)O)c1ccc(NC(=O)C2CC2)cc1`, the Potency was 4.49 µM (active). For `O=C(O)c1cccc(NC(=O)c2ccccc2NC(=O)c2ccccc2F)c1` the value was “inactive”. The same measure for `Cc1ccc(C(=O)Nc2cccc(C(=O)O)c2)cc1S(=O)(=O)N1CCOCC1`: 11.3 µM (active); for `COc1ccc2nc(NC(=O)c3cccs3)sc2c1`: “inactive”; for `Cc1ccccc1C(=O)Nc1cccc(C(=O)Nc2ccccc2C(=O)O)c1`: “inactive”. For `COc1ccccc1C(=O)Nc1ccc(C(=O)Nc2ccccc2C(=O)O)cc1` the value was “inactive”. For the compound `Nc1ccccc1C(=O)Nc1cccc(C(=O)O)c1`, the Potency is 12.6 µM (active). The same measure for `O=C(Nc1ccccc1C(=O)O)c1cc(S(=O)(=O)Nc2cccc(F)c2)ccc1Cl`: “inactive”; for `COc1ccc2nc(NC(=O)c3ccc(S(=O)(=O)N4CCCC(C)C4)cc3)sc2c1` (stereo not given): “inactive”. For `CC(=O)Nc1cccc(-c2nc3ccccc3s2)c1C`, the Potency entry is “inactive”.

On to `CN=c1scc(-c2ccccc2F)n1/N=C/c1ccc[nH]1`, for which the Potency was 0.0798 µM (active).
